The nature of test [1]: anti-His antibody binders, primary screen, artefact control for SMM control protein annotation, biochemical, small-molecule microarray, 635 nm fluorescence (AID 1128).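 Note: score merges feature fluorescence with signal-to-noise for each printed compound spot.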 The note with it: anti-His Alexa647 antibody binding, higher = more signal.
Test [2] has as its system Human papillomavirus type 1a E7 protein (residues 1-88). Briefly: HPV1a E7 small-molecule binders, primary screen, biochemical, small-molecule microarray, residues 1-88, 635 nm (AID 1129). The note with it: small-molecule microarray binding, fluorescence 635 nm; higher = more signal.
The target of test [3] is Focal adhesion kinase 1 (Homo sapiens) (UniProt Q05397). The test is described as follows: small-molecule microarray binders of FAK, primary screen, biochemical, 635/667 nm fluorescence, BSA, DTT (AID 1130).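 Note: composite of spot emission at 667 nm and signal to noise over triplicate slides.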 The note with it: PTK2 binding, 635 nm fluorescence, higher = more signal.
Test [4] relates to Fibrinogen (Alexa647-labelled). Briefly: fibrinogen binders on compound microarrays, profiling panel, artefact control for SMM control-protein annotation, biochemical, small-molecule microarray, 635/667 nm fluorescence (AID 1131).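 Note: z-score merges 667 nm fluorescence with per-spot signal-to-noise over triplicate slides.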 The note with it: fibrinogen-A647 binding fluorescence, higher = more signal.
Test [5] concerns the target Follistatin (Homo sapiens) (UniProt P19883). Briefly: follistatin binders on small-molecule microarrays, primary screen, biochemical, small-molecule microarray, 635/667 nm fluorescence (AID 1132). The conditions noted are these: FST binding, 635 nm fluorescence, higher = more signal.
Test [6] addresses Fibroblast growth factor 2 (Homo sapiens) (UniProt P09038). The test is described as follows: FGF2 binders on small-molecule microarrays, primary screen, biochemical, small-molecule microarray, 635/667 nm fluorescence (AID 1133). The conditions noted are these: small-molecule microarray binding, FGF2, fluorescence 635/667; higher = more signal.
The nature of test [7]: mitochondrial membrane potential change in A549 cells, profiling panel, cell-based, JC-1 fluorescence, basal, 24 h, 100 nL (AID 1138).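 Note: A549 lung adenocarcinoma cells under basal conditions with no added stimulus; test concentration not given here.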 The note with it: higher = more signal.
Test [8] relates to Lefty1. The test is described as follows: Lefty1 binders on small-molecule microarrays, primary screen, biochemical, small-molecule microarray, 635/667 nm fluorescence (AID 1139). The conditions noted are these: small-molecule microarray binding, fluorescence 635/667; higher = more signal.
Test [9] concerns wheat germ agglutinin (Triticum aestivum), Alexa647-labelled. The test is described as follows: wheat germ agglutinin binders on compound microarrays, profiling panel, artefact control for SMM control-protein annotation, biochemical, small-molecule microarray, 635/667 nm fluorescence (AID 1140).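 Note: score merges 667 nm feature emission with signal to noise over triplicate slides.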 The conditions noted are these: WGA-A647 binding, 635 nm fluorescence, higher = more signal.

Test [10] concerns the target Luciferin 4-monooxygenase (Photinus pyralis) (UniProt P08659). The test is described as follows: firefly luciferase enzyme inhibitors, primary screen, biochemical, luminescence, purified enzyme, 2006 set (AID 1141).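 Note: cell-free assay with purified firefly luciferase at 100 ng per well in PBS; test concentration not given here.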 The conditions noted are these: SteadyGlo luminescence, 30 min, higher = more signal, called active from +8 up or from −8 down.
Test [11] has as its system Wnt5a (protein binding on small-molecule microarray). Briefly: Wnt5a binders on small-molecule microarray, primary screen, biophysical, 635/667 nm fluorescence (AID 1142).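 Note: fluorescence read at 667 nm with signal to noise per printed feature.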 The note with it: 635 nm fluorescence, higher = more signal.
Test [12] is described as follows: cell viability in Huh7 cells, primary screen, cytotoxicity control for HCV replication inhibitor project, CellTiter-Glo luminescence, basal, 48 h (AID 1143).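 Note: Huh7 hepatoma cells carrying a hepatitis C replication reporter with no stimulus; test concentration not given here.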 The conditions noted are these: Huh7 HCV replicon, higher = more signal, called active from +8 up or from −8 down.
Test [13] can be described thus: P. aeruginosa biofilm formation inhibitors, primary screen, PAO1 strain, BacTiter-Glo luminescence, LB-PBS (AID 1144). The note with it: 12 h, higher = more signal.
Test [14] in a line: CREB reporter modulators without forskolin, primary screen, cell-based, PC12, CRE-LacZ reporter, unstimulated (AID 1145). The note with it: no forskolin, luminescence, 4.5 h, higher = more signal, called active from +8 up or from −8 down.
Test [15] is described as follows: CREB reporter modulators under forskolin, primary screen, cell-based, PC12, CRE-LacZ reporter, forskolin-stimulated (AID 1146).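 Note: PC12 cells with 6xCRE LacZ reporter stimulated by forskolin 10 µM; beta-galactosidase reporter signal reflecting CREB driven transcription.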 The note with it: luminescence, 4.5 h, higher = more signal, called active from +8 up or from −8 down.
Test [16] deals with Streptavidin (Streptomyces avidinii) (UniProt P22629). The test is described as follows: streptavidin binders on small-molecule microarray, primary screen, artefact control for SMM compound annotation, biophysical, 635/667 nm fluorescence (AID 1147).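 Note: signal reflects streptavidin binding to arrayed compounds as a control protein.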 The note with it: streptavidin binding, higher = more signal.
Test [17] can be described thus: small-molecule binders of probe aInhba, primary screen, biochemical, small-molecule microarray, 635/667 nm fluorescence (AID 1148).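 Note: score merges 667nm spot fluorescence with signal-to-noise for antibody binding to printed compounds.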 The note with it: higher = more signal.
Test [18] deals with Torsin-1A (Homo sapiens) (UniProt O14656). Briefly: torsin A binders from cell lysate, primary screen, small-molecule microarray, wild-type, 635/667 nm (AID 1149). The note with it: COS7 hTOR1A-WT lysate, 635 nm fluorescence, higher = more signal.
Test [19] shares this target. Briefly: small-molecule binders of mutant TOR1A in lysate, primary screen, cell lysate, small-molecule microarray, COS7 lysate, 635/667 nm fluorescence (AID 1150).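 Note: score pools 667 nm emission and signal to noise measuring lysate protein binding.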 The note with it: COS7 hTOR1A mutant lysate, 635 nm fluorescence, higher = more signal.
The test system of test [20] is Sonic hedgehog protein (Shh). Briefly: small-molecule binders of Shh protein, primary screen, biochemical, small-molecule microarray, 635/667 nm fluorescence (AID 1151).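 Note: Shh protein binding to compounds spotted on small-molecule microarray slides; score combines spot fluorescence intensity with signal-to-noise across triplicate slides.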 The note with it: small-molecule microarray binding, 635 nm fluorescence; higher = more signal.

This is an account of results in PubChem BioAssay.

SMILES strings stand for the structures. Calls of active or inactive are those of the source. Unless noted, the rule behind the calls is not given here.

Chain of Luciferin 4-monooxygenase (Photinus pyralis) (P08659 whole entry, looked up): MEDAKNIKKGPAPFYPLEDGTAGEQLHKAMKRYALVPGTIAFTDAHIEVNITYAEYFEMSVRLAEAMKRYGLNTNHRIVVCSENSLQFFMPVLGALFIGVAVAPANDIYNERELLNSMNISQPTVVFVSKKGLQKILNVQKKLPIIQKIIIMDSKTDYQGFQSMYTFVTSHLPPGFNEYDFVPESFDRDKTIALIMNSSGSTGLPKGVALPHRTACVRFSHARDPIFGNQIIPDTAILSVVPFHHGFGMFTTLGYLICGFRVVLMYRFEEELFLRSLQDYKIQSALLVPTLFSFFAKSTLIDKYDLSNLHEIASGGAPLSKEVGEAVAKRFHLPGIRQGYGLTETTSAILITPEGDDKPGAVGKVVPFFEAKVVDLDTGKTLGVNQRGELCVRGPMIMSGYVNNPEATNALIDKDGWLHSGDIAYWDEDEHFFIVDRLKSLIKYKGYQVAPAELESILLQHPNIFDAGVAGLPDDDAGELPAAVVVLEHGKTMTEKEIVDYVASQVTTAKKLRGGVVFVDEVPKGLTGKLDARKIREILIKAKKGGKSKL
Chain of Streptavidin (Streptomyces avidinii) (P22629 whole entry, looked up): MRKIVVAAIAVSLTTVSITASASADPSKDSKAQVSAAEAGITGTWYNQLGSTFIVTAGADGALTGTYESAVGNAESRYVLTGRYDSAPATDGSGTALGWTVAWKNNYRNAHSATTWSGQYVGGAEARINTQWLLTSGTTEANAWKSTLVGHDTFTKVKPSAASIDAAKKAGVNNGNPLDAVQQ
Chain of Follistatin (Homo sapiens) (P19883 whole entry, looked up): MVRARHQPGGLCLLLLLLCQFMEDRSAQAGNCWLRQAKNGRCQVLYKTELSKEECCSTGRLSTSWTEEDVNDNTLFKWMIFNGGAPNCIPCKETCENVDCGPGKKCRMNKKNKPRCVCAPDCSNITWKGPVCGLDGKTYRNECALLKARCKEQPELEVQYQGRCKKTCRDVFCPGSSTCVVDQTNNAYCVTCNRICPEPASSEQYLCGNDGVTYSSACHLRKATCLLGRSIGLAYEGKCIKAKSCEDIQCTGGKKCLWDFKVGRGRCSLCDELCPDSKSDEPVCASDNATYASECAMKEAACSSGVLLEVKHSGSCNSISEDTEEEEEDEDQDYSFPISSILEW
Chain of Focal adhesion kinase 1 (Homo sapiens) (Q05397 whole entry, looked up): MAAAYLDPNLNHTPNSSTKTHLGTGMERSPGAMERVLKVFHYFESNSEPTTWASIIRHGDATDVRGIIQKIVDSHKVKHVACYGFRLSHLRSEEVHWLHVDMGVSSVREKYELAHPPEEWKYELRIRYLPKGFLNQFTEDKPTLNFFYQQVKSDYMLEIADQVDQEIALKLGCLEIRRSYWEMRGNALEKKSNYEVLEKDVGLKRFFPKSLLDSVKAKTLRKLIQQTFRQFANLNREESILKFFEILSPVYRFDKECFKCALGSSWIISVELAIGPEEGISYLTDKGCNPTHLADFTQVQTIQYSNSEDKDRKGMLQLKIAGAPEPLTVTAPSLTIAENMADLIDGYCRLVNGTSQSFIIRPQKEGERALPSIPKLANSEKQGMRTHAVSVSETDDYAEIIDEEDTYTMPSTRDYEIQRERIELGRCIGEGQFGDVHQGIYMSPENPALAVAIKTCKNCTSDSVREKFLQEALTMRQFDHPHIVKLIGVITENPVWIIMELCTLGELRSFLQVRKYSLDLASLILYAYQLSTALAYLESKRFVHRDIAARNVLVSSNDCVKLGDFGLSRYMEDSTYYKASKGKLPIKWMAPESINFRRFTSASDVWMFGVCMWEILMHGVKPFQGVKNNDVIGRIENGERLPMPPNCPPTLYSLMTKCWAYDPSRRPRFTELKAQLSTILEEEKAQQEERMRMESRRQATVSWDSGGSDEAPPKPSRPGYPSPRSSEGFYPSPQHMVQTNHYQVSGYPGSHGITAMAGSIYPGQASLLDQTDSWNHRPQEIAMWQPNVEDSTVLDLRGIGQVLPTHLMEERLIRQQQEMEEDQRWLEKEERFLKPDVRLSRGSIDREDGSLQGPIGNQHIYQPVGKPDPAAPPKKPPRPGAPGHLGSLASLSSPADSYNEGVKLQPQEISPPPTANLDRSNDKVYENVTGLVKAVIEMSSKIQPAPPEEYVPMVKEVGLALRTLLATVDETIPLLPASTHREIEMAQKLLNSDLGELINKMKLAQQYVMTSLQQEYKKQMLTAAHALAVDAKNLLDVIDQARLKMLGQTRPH
Chain of Torsin-1A (Homo sapiens) (O14656 whole entry, looked up): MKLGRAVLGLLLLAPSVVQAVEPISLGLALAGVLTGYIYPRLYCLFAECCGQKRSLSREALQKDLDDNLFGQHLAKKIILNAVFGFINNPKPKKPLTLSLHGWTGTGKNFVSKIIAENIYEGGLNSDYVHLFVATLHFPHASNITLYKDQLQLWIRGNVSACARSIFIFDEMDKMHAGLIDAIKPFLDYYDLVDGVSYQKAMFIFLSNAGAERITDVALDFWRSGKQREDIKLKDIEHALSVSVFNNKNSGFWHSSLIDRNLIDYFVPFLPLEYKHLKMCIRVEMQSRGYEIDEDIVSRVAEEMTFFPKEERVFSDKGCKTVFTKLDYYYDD
Chain of Fibroblast growth factor 2 (Homo sapiens) (P09038 whole entry, looked up): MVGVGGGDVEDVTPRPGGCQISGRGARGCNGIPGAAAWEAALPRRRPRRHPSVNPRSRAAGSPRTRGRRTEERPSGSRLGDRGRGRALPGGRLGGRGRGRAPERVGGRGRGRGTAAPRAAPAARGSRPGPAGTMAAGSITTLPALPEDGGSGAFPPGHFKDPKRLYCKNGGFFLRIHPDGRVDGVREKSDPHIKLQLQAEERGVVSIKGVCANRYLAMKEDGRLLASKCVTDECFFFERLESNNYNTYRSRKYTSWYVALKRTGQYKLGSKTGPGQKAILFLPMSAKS

For the compound `CCCC[C@H]1OB(O)C[C@H]2C1=C(COC)C[C@H]1C(=O)C=CC(=O)[C@H]12`, the composite z-score was 0.51 in test [1]; 0.215 in [2]; -0.0157 in test [3]; 0.287 in [4]; 0.865 in [5]; 0.32 in [6]. Besides, the composite z-score is 0.96 in test [8]; 0.106 in [9]; 0.269 in [11]; -0.045 in test [16]; -0.0552 in [17]; 0.283 in test [18]. For the same compound, the composite z-score is -0.0615 in test [19] and 1.63 in test [20]. Moreover, the z-score in [7] is 0.777; in test [10] it was -3.03 (inactive); in test [12], -1.06 (inactive); in test [13] it was -0.229 (inactive); in test [14], 10.7 (active); in test [15] it was 6.12 (inactive).

For `C=C(CCCC)/C(=C/C[C@H](OC(C)=O)c1cccc(OCCO)c1)c1cc(C(=O)OC)ccc1OC`, the composite z-score was -0.799 in test [1]; -0.426 in test [2]; -0.325 in test [3]; 0.33 in test [4]; 0.0088 in test [5]; 0.261 in test [6]. The composite z-score is 0.283 in [8]; 0.635 in test [9]; -0.229 in [11]; -0.77 in [16]; -0.0059 in [17]; -0.552 in test [18]. Moreover, the composite z-score in [19] is -0.426; in test [20] it was 0.454. The z-score is 3.6 in test [7]; -1.64 (inactive) in [10]; -0.845 (inactive) in test [12]; 0.0689 (inactive) in test [13]; 12.1 (active) in test [14]; -0.834 (inactive) in test [15].

With `COCCOC(=O)N1C(=O)[C@@]2(c3cc(C#CCC(C(=O)OC)C(=O)OC)ccc31)[C@H](C(N)=O)[C@H]1C(=O)O[C@H](c3ccccc3)[C@H](c3ccccc3)N1[C@@H]2c1ccc(OCCO)cc1`, the composite z-score in test [1] amounted to 1.37; in test [2], 1.22; in test [3] it was 0.985; in test [4], 0.923; in test [5], 1.25; in [6], 1.1. Besides, the composite z-score in test [8] was determined as 0.596; in test [9], 0.762; in [11], 0.787; in test [16], 0.528; in test [17], 0.105; in test [18] it was 0.704. Also, the values for the composite z-score in [19] and in [20] were 0.643 and 1.07, respectively. The z-score in test [7] is -1.07; in test [10], -0.409 (inactive); in [12], -2.89 (inactive); in test [13], -0.224 (inactive); in test [14] it was 0.478 (inactive); in test [15], -0.372 (inactive).

Turning to `O=C(NCC(F)(F)F)[C@@H]1c2ccccc2C(=O)N(CC23CC4CC(CC(C4)C2)C3)[C@H]1c1ccc(CO)cc1`, the composite z-score came to 1.08 in [1]; 0.722 in test [2]; 1.46 in [3]; 0.378 in test [4]; 1.16 in [5]; 1.15 in test [6]. Also, the composite z-score in test [8] is 0.827; in test [9], 0.393; in test [11], 0.41; in [16], -0.169; in test [17], 0.038; in [18], 0.11. The composite z-score came out at 0.438 in [19] and 1.62 in test [20]. The z-score in test [7] was 0.588; in test [10], 0.972 (inactive); in test [12], -3.88 (inactive); in test [13], -2.52 (inactive); in test [14], -0.412 (inactive); in test [15], -1.46 (inactive).
